# Counter-ions that a name gives are not always drawn.
# Tested on: thyroid hormone receptor (endogenous TRα and TRβ)
# Set-up: species or system GH3-TRE-Luc (rat pituitary); GH3-TRE-Luc luciferase reporter, antagonist mode against 1 nM T3, loss of signal, qHTS
# Conditions: read-out: Average AC50 (uM) GH3-TRE-Antag; 24 h; antagonist
row,SMILES,AC50
1,CC[C@]1(O)CC[C@H]2[C@@H]3CCC4=CCCC[C@@H]4[C@H]3CC[C@@]21C [Ethylestrenol],7.8 µM
2,CN1C(=O)C(O)N=C(c2ccccc2)c2cc(Cl)ccc21 (centres unmarked) [Temazepam],> 50 µM
3,CCCCCCCCC(=O)NCc1ccc(O)c(OC)c1 [Nonivamide],> 50 µM
4,Cc1ccc(OP(=O)(Oc2ccc(C)cc2C)Oc2ccc(C)cc2C)c(C)c1 [TXP],70.6 µM
5,O=C1Nc2ccc(Cl)cc2C(c2ccccc2)=NC1O (centres unmarked) [Oxazepam],> 50 µM
6,Cc1ncc2n1-c1ccc(Cl)cc1C(c1ccccc1F)=NC2 [Midazolam hydrochloride],32.8 µM
7,Nc1c(Cl)cc([N+](=O)[O-])cc1Cl [Dicloran],91.8 µM
8,Cc1nnc2n1-c1ccc(Cl)cc1C(c1ccccc1)=NC2 [Alprazolam],41.3 µM

# From PMC6792352, “Limited Chemical Structural Diversity Found to Modulate Thyroid Hormone Receptor in the Tox21 Chemical Library” (Environmental Health Perspectives, 2019)
